Compounds with a hit are over-represented: about 5.9% of the library has one in this group of screens.
Gal4-VP16 FLuc = inhibits Gal4-VP16 luciferase reporter, ROR gamma counter-screen. Drosophila S2 Gal4-VP16 UAS-luciferase, luminescence, 20 h. Potency, µM (titrated, usually from 53.6 µM), without a hit: top-dose activity, negative = inhibition, usual class: inhibitors. hit rate 3.5% among 310,000;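 note: Gal4-VP16 expression switched on by copper sulfate through the metallothionein promoter; % is set by controls: 0 for no effect and ±100 for the full control effect; nearly all actives have a fitted effect of over 50% in size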
GLP1R ag = GLP-1 receptor (human) agonism; Potency, µM (titrated, usually from 45.6 µM), for the others: at the top dose activation, hits mostly activators; AID 624172; P43220; HEK293 GLP-1R CRE-luciferase, luminescence, 4-6 h; cells express a hypersensitive GLP-1R form; hit rate 0.007% among 380,000; note: % of control where 0% means no effect
Target sequence (P43220 whole entry, looked up): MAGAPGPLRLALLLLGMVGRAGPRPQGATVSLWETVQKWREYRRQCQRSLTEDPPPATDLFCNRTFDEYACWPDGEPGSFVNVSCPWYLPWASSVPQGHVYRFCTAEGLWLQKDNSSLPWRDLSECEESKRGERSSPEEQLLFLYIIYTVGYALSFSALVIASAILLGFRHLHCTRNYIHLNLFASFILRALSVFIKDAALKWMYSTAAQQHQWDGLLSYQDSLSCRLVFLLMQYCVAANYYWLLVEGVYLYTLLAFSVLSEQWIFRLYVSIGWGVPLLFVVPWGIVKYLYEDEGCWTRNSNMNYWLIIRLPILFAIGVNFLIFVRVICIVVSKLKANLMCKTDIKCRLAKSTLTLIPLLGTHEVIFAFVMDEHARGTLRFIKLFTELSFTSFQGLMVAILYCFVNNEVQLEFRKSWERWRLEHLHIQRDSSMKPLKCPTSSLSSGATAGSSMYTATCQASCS
GLP-1R inv ag = GLP-1 receptor (human) inverse agonism | hit rate 1.6% among 410,000 | P43220 | HEK293 GLP-1R CRE-luciferase, luminescence, 24 h; GLP-1R form is constitutively active | AID 624417 | Potency, µM (highest dose often 38.3 µM), for inactives: at the top dose activity change, negative = inhibition, usual class: inhibitors; note: % is set by controls: 0 for no effect and ±100 for the full control effect; nearly all actives have a fitted effect of over 55% in size
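Using stably transfected HEK293 (constitutively active GLP-1R, cAMP-luciferase reporter), compounds were incubated 24 hr and luciferase measured by luminescence.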
HEK293 tox = cytotoxicity counter-screen for GLP-1 receptor inverse agonists; HEK293 cAMP-luciferase reporter cells, luminescence, 24 h; Potency, µM (titrated, usually from 38.3 µM), inactives show at the top dose activity change, negative = inhibition, most hits filed as inhibitors; hit rate 0.13% among 410,000;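 note: loss of luciferase light is scored as toxicity; % is set by controls: 0 for no effect and ±100 for the full control effect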
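Step one: seed cells (200 cells/uL, DMEM with 10% Nu serum, 1% pen-strep). Step two: 12-hour incubation at 37 deg C. Step three: pin 23 nL compound, incubate 24 hr. Step four: add luciferase reagent, read luminescence 12 min later.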
RORgamma inh = blocks mouse ROR gamma transcriptional activity | P51450 | Drosophila S2 Gal4-RORgamma UAS-luciferase reporter, 20 h | Potency, µM (top dose mostly 53.6 µM), for inactives: at the highest dose activity change, negative = inhibition, actives largely listed as inhibitors | hit rate 5.4% among 310,000 | AID 2551; note: % is set by controls: 0 for no effect and ±100 for the full control effect; nearly all actives have a fitted effect of over 60% in size
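Drosophila S2 cells stably expressing Gal4-DBD/mouse RORγ fusion under metallothionein promoter plus UAS-luciferase; compound 1 h, then 700 uM CuSO4 induction for 20 h at ambient temperature; inhibition read as reduced luminescence.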
* = called active by the depositor; u = inconclusive; x = no result given; [ ] = dose if it differs, or a comment. Calls come from the whole dose curve; as a rule, active = well fitted curve in the direction sought with a large enough effect; inconclusive = small, poorly fitted or top-dose-only effect, or another doubt; inactive = no such curve, though single readings can be large; an effect the other way counts as inactive or inconclusive. Potency is the fitted concentration of half-maximal effect.

SMILES | Gal4-VP16 FLuc | GLP1R ag | GLP-1R inv ag | HEK293 tox | RORgamma inh
CN1/C(=C\C(=O)Nc2ccc(Br)cc2)C(C)(C)c2ccccc21 | -18% | -8% | u | -6% | 8%
O=C(OCc1ccccc1)N1CCC2CC1c1cc(-c3ccccc3)ccc12 (stereo not drawn) | x | 11% | u | 2% | x
COC(=O)c1ccc(N2C(=O)Cc3cc(OC)c(OC)cc3C2c2ccc(F)cc2)cc1 (stereo not drawn) | x | x | -11% | 7% | x
CCCCCCCCCCCCCCCCSCC(COC)COP(=O)([O-])OCC[N+](C)(C)C (stereo not drawn) | -9% | -2% | x | x | 10%
Clc1ccccc1OCCCn1ccnc1 | 3% | -2% | 10% | 0% | -30%
COc1cccc(CN(C)C(=S)Nc2ccc(C)c(C)c2)c1 | 20%[10 µM] | 7% | u | -23% | 11µM*
COc1ccc(CCC(=O)NNC(=O)c2ccc(F)cc2)cc1 | -9% | 8% | 3% | u | -15%
CCCCOc1ccccc1NC(=O)Cn1c(-c2cncs2)nc2ccccc21 | x | 0% | 12% | 2% | x
CC(=O)OC[C@H]1O[C@@H](O/N=C(\C)CCN2CCCc3nc(C)c(C)cc32)[C@H](OC(C)=O)[C@@H](OC(C)=O)[C@H]1OC(C)=O | -3%[10 µM] | x | x | x | -1%[10 µM]
Cc1ccc(-n2cc(C(C)(C)C)[nH]c2=S)cc1 | 6.3µM* | -1% | u | u | 2.2µM*
O=C(Nc1ccc(-c2nc3ccc(NC(=O)c4cccs4)cc3[nH]2)cc1)c1cccs1 | u | 2% | -10% | 6% | 13µM*
O=C(NC1CC(=O)N(c2ccc(Cl)cc2)C1)C1CCCCC1 (stereo not drawn) | x | x | 2% | 11% | x
Cc1ccc(-c2c[n+](CC(=O)Nc3c(C)cccc3C)c3n2CCC3)cc1 | 4% | 1% | 12% | 6% | 4%
Cc1c(NC(=S)N/N=C/C=C/c2ccccc2)c(=O)n(-c2ccccc2)n1C | 0.79µM* | 1% | u | u | 0.32µM*
Cc1ccc(-n2c(=O)c3c(c4cc(C)ccc4n3C)n(Cc3ccc(F)cc3)c2=O)cc1 | x | x | 3% | -12% | x
O=C(NCCSCc1c(F)cccc1Cl)C1CCN(S(=O)(=O)Cc2ccccc2)CC1 | x | x | 6% | 26% | x
Cn1c(C(=O)c2ccccc2)nc2ccccc21 | 29% | 12% | 1% | -12% | 13%
COc1ccc2c(c1)cc(C(=O)N/N=C/c1c(O)c(C(=O)O)cc3ccccc13)n2C | 18µM* | -3% | 19% | 196% | 11µM*
Cc1cc(=O)n(Cc2ccccc2Cl)c2c1c(C)nn2-c1ccccc1 | x | x | 11% | 1% | x
Cn1c(=O)c(C(=O)NNC(=O)c2ccccc2F)c(O)c2ccccc21 | u | 0% | u | -8% | 18µM*
Cc1ccc(C(=O)NC(=S)N2CCN(C(=O)OC(C)(C)C)CC2)cc1Br | 1.1µM* | 3% | -13% | 3% | 0.63µM*
COc1ccc(-c2cn(-c3ccc(C)cc3)c(=O)n2CC(=O)Nc2ccc(OC)cc2OC)cc1 | 2% | -2% | -12% | -17% | 30%
Cc1cc(C)nc(NC(=S)Nc2cccc(F)c2)c1 | 7.1µM* | 0% | u | u | 1.8µM*
Cc1cc(C)cc(NC(=O)c2cc(S(=O)(=O)N3CCCCC3)c[nH]2)c1 | x | x | -13% | 40% | x
Clc1ccc(/C=C/c2nc3ccccc3[nH]2)c(Cl)c1 | 7.1µM* | -12% | u | u | u
SMILES | Gal4-VP16 FLuc | GLP1R ag | GLP-1R inv ag | HEK293 tox | RORgamma inh
CCN1/C(=C2/SC(=S)N(C)C2=O)C=Cc2cc(C)ccc21 | x | 0% | 26% | 0% | x
Cc1cc(NC2CCCC2)n2ncc(-c3ccccc3)c2n1 | 8.9µM* | -3% | u | -16% | 7.1µM*
CC1=NN(C2=NS(=O)(=O)c3ccccc32)C(C)(O)C1 (stereo not drawn) | 3.5µM* | 7% | u | u | 1.3µM*
Cc1ccc(CNC(=O)C2CCN(S(=O)(=O)c3ccc4c(c3)oc(=O)n4C)CC2)cc1 | x | -1% | -8% | -3% | x
CN(C)CCNc1ncnc2c1cnn2-c1cccc(Cl)c1 | x | x | u | -4% | x
Cc1ccc(CNC(=O)C2CCC(CNS(=O)(=O)c3ccc4c(c3)CCCC(=O)N4)CC2)cc1 (stereo not drawn) | x | x | 3% | 0% | x
CC(C)CO/N=C1/C[C@@H](O)[C@@H](O)[C@@H]2[C@H]3C(=O)N(c4ccc(F)cc4F)C(=O)[C@@H]3CC[C@@H]12 | -3%[10 µM] | x | x | x | 3%[10 µM]
CCOc1ccc(CCNC(=O)C2CCCN(S(=O)(=O)N(C)c3ccc(F)cc3)C2)cc1 (stereo not drawn) | x | x | u | 2% | x
Cc1oc(-c2ccccc2Cl)nc1CS(=O)(=O)CC(=O)NC(C)CCc1ccccc1 (stereo not drawn) | x | -3% | 10µM* | -11% | x
Cc1cc(C(F)(F)F)nc(Nc2nc(C)c3ccccc3n2)n1 | u | -4% | 2% | -5% | 6.3µM*
Fc1cccc(/C=N/Nc2ccc3ccccc3n2)c1 | u | 0% | u | -2% | 7.1µM*
CC(=O)c1ccc(N2CCN(C(=O)Cn3ncc4c3-c3ccccc3OC4)CC2)cc1 | x | x | -6% | -10% | x
COc1ccccc1NC(=S)N1CCN(c2nc(-c3ccccc3)cs2)CC1 | u | 2% | u | 0% | 14µM*

Bioassay records as filed in PubChem BioAssay.
